The campaign covered roughly 410,000 compounds. About 3,100 (0.76%) were called active. The call rests on the fitted dose curve; in most records, active means well fitted cell-killing curve with a large enough effect; inactive means no such curve, though single readings can be large or run the other way. What follows is part of a selection rich in actives, with near analogues and random picks from the rest. Where a call stands in place of a potency, no number is given.
Assay: qHTS for Inhibitors of TGF-b: Cytotox Counterscreen
Conditions: HepG2 CAGA-GFP viability, ATP luminescence, 18 h; series mostly up to 46.1 µM
In short: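 HepG2 CAGA-GFP cells (1000/well, DMEM with 1% FBS) received compound, then TGF-beta at 500 pg/mL final, and were incubated 18 hours at 37 degrees C. Viability was read by CellTiter-Glo luminescence. Media-only wells were set as complete cell-killing and DMSO as no toxicity.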
Potency means the concentration at half of the fitted maximal effect.

SMILES | Potency
CO[C@H]1O[C@@H]2O[C@@]3(C)CC[C@@H]4[C@@H](C)CC[C@@H]([C@H]1C)[C@@]24OO3 | inactive
COc1ccccc1N1CCN(c2ccc(=O)n(CC(=O)NCc3ccc(OC(C)C)cc3)n2)CC1 | inactive
CCCn1c(NCc2ccccc2F)nc2ccccc21 | inactive
CCc1ccccc1N(C)C(=O)C1CCCN(c2ncnc3onc(-c4ccc(F)cc4)c23)C1 (stereo unspecified) | inactive
O=c1n(Cc2cccc(C(F)(F)F)c2)c2ccccc2c2nc(-c3ccccc3)nn12 | inactive
Cc1cccc(CSc2nc3ccncc3n2Cc2ccc(C(=O)O)cc2)c1 | inactive
O=C(c1ccco1)n1nc(-c2ccc(Cl)cc2)nc1NCc1ccccc1 | inactive
O=C(Nc1ccc2c(c1)OCCO2)C(C1CC1)N1CCC(Cc2ccccc2)CC1 (stereo unspecified) | 15.8 µM (active)
COc1cc(/C=C/c2ccc(/C=C/c3cc(OC)c(OC)c(OC)c3)cc2)cc(OC)c1OC | inactive
COCCCn1c(=O)/c(=C/c2ccccc2OC(C)C)s/c1=C(\C#N)C(=O)Nc1ccc(C(=O)O)cc1 | 12.6 µM (active)
CCOC(=O)Nc1ccc(S(=O)(=O)N(C)C(C)C)cc1 | inactive
CCCN1CCC(=O)N(C(CSc2ccc(OC)cc2)Cc2ccccc2)CC1 (stereo unspecified) | inactive
CC(C)C(=O)NC(NC(=S)NC1CCS(=O)(=O)C1)C(Cl)(Cl)Cl (stereo unspecified) | inactive
CCC(C)CN1CCC(CO)(Cc2ccccc2Cl)CC1 (stereo unspecified) | inactive
O=C1COc2ccc(-c3csc(-c4ccc(Cl)cc4)n3)cc2N1 | inactive
CN(C)c1ccc(/C=c2\[nH]c(=O)/c(=C/c3ccc(N(C)C)cc3)[nH]c2=O)cc1 | inactive
COc1cccc2sc(N(CCCN(C)C)C(=O)CCS(=O)(=O)c3ccccc3)nc12 | 3.55 µM (active)
CCC1CCCCN1S(=O)(=O)c1ccc(NC(=O)c2cc(=O)c3ccccc3o2)cc1 (stereo unspecified) | inactive
C=C1CCN(Cc2ccc(OC)cc2)S(=O)(=O)c2ccccc21 | inactive
COc1cc2nc(NCC(C)c3ccccc3)n3nc(-c4ccccc4)nc3c2cc1OC (stereo unspecified) | inactive
COc1ccc(-c2ccc(OC)c(C3C4C=CCC(C)C4C(=O)N3Cc3ccccc3)c2)cc1C (stereo unspecified) | inactive
CCCCOc1ccc(CN2C(=O)C(=O)c3cc(Br)cc(C)c32)cc1OC | 15.8 µM (active)
Cc1ccc2oc(C(=O)Nc3ccc(S(=O)(=O)N4CCCCCC4)cc3)cc(=O)c2c1 | inactive
CCc1nc2ccc(C(=O)N3CCN(c4cc(Cl)ccc4C)CC3)cc2nc1CC | inactive
Cc1ccc(C)c(N2CCN(CCCNC(=O)Nc3ccc(Cl)cc3)CC2)c1 | 10 µM (active)
CNC(=O)[C@]1(C(F)(F)F)C[C@H](CCc2ccccc2)CCCO1 | inactive

Source: PubChem BioAssay AID588856 (National Center for Advancing Translational Sciences (NCATS), 2011)
